Results from PubChem BioAssay (NCATS).
“And” between values parts separate entries of the source, which are not always exact repeats. Equal entries are not always repeated. Results filed as inconclusive are left out. The source made the active and inactive calls. Unless noted, calls follow the shape of the full dose curve.

Assays:
[1] = target: Mitogen-activated protein kinase 10 (Mus musculus) (UniProt Q61831); assay: JNK3 AlphaScreen Assay (AID 530; active = well fitted curve in either direction with a large enough effect, not every such curve was filed as active;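 also: kinase came from lysate of stimulated human HepG2 cells; signal reports phosphorylation of biotinylated GST-cJun 1-79 at Ser73 with 10 µM ATP; series mostly up to about 57 µM; % is scaled to controls: 0 for no effect and ±100 for the full control effect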)
Procedure, shortened: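 Biotinylated GST-cJun(1-79) served as substrate for JNK3 in HepG2 lysates stimulated with IL-1beta and TNF-alpha. ATP was 10 uM final, pH 7.6. Ser73 phosphorylation was quantified by AlphaScreen (680 nm excitation).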

[2] = target: Cytochrome P450 3A4 (Homo sapiens) (UniProt P08684); assay: qHTS Assay for Activators of Cytochrome P450 3A4 (AID 885; active = well fitted curve in the direction sought with a large enough effect; an effect the other way counts as inactive or inconclusive; also: nearly all actives have a fitted effect of over 65% in size)
Procedure, shortened: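 Luminescent readout of luciferin formed from 25 uM Luciferin-PPXE (KM level) by 20 nM CYP3A4 in 200 mM KPO4, with 60 min NADPH-driven reaction at room temperature after 10 min compound exposure. Ketoconazole (57 uM) defined 100% inhibition.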

[3] = target: 3',5'-cyclic-AMP phosphodiesterase 4B (Homo sapiens) (UniProt Q07343); assay: qHTS Assay for Inhibitors of PDE-IV (AID 607; active = well fitted activation curve with a large enough effect in the main read-out, with a control signal flat, not every such curve was filed as active; also: % of control where 0% means no effect)
Procedure, shortened: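 Cell-based read-out of cAMP via a modified cyclic nucleotide-gated channel and membrane potential dye (535/590 nm) in HEK293 cells expressing PDE4 endogenously. Compounds tested up to 22.9 uM final; 100 uM RO 20-1724 reference.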

[4] = target: Androgen receptor (Homo sapiens) (UniProt P10275); assay: qHTS assay for small molecule agonists of androgen receptor signaling (AID 588515; active = well fitted curve in the direction sought with a large enough effect in the signal ratio, with a control signal flat; the % refers to the signal ratio; also: % is scaled to controls: 0 for no effect and ±100 for the full control effect); conditions: AR-UAS-bla HEK293, beta-lactamase ratio, agonist 16 h; stronger effect = higher value
Procedure, shortened: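 Stimulation of an AR-responsive β-lactamase reporter in GripTite HEK293 cells was measured after 16 h compound exposure at 37 °C, via CCF4 fluorescence after 2 h RT. EC50 from Hill fits, normalized to R1881 at 30 nM.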

[5] = target: Androgen receptor (Homo sapiens) (UniProt P10275); assay: qHTS assay for small molecule antagonists of androgen receptor signaling (AID 588516; active = well fitted curve in the direction sought with a large enough effect in the signal ratio, with a control signal flat, not every such curve was filed as active; the % refers to the signal ratio; also: % is scaled to controls: 0 for no effect and ±100 for the full control effect)
Procedure, shortened: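 AR-UAS-bla-GripTite HEK 293 cells (2000/well, 5 h at 37 C) received compound titrations, then R1881 at 10 nM final; after 16 h at 37 C, CCF4 dye 2 h RT, beta-lactamase fluorescence read; IC50 from Hill fits.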

[6] = target: Bile acid receptor (Homo sapiens) (UniProt Q96RI1); assay: qHTS assay for small molecule antagonists of farnesoid X receptor signaling (AID 588526); also: potency is read from the fitted curve at half-maximal effect
Procedure, shortened: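 Concentration-response titrations were fitted to the Hill equation for half-maximal inhibition and maximal response, with data normalised to 50 uM chenodeoxycholic acid and DMSO control wells. Cells: FXR-UAS-bla HEK293T, dialyzed FBS.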

[7] = target: Bile acid receptor (Homo sapiens) (UniProt Q96RI1); assay: qHTS assay for small molecule agonists of farnesoid X receptor signaling (AID 588527); conditions: HEK293T FXR-UAS-bla, beta-lactamase ratio, 16 h; activation: stronger effect = higher value;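 also: series mostly up to about 77 µM; 0% = vehicle basal and 100% = reference agonist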
Procedure, shortened: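 Agonist-mode beta-lactamase reporter in GeneBLAzer FXR-UAS-bla HEK293T cells, titration up to 92 uM, 16 h exposure at 37 C, CCF4 fluorescence. Response scaled to DMSO (0%) and 100 uM chenodeoxycholic acid (100%), then Hill-fitted for EC50 and efficacy.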

[8] = target: Glucocorticoid receptor (Homo sapiens) (UniProt P04150); assay: qHTS assay for small molecule agonists of glucocorticoid receptor signaling (AID 588532; active = well fitted curve in the direction sought with a large enough effect in the signal ratio, with a control signal flat; the % refers to the signal ratio;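 also: 100% = dexamethasone at 0.1 µM and 0% = DMSO only wells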); conditions: HeLa MMTV-bla, beta-lactamase ratio, agonist, 18 h; activation: stronger effect = higher value, percent of dexamethasone control, DMSO zero
Procedure, shortened: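 Titration series, up to 92 uM, applied to GRE-bla HeLa cells for 18 h at 37 C. Detection by CCF4 FRET substrate after 2 h at RT.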

[9] = qHTS assay for small molecule antagonists of peroxisome proliferator-activated receptor delta signaling (AID 588535; active = well fitted inhibition curve with a large enough effect in the signal ratio, with a control signal flat, not every such curve was filed as active; the % refers to the signal ratio;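 as to max response: cells co-treated with a PPAR-delta agonist as stimulator during compound exposure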); conditions: HEK293T PPARd-UAS-bla, beta-lactamase FRET ratio, 18 h; 460 nm channel
Procedure, shortened: (§1)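 Compounds tested in titration on PPAR-delta-UAS-bla HEK293T cells grown in charcoal/dextran-stripped serum (2%); beta-lactamase activity read via CCF4 emission at 460 and 530 nm.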

[10] = target: Peroxisome proliferator-activated receptor delta (Homo sapiens) (UniProt Q03181); assay: as above
Procedure, shortened: as §1

[11] = qHTS assay for small molecule agonists of the antioxidant response element (ARE) signaling pathway (AID 651741; active = well fitted activation curve with a large enough effect in the signal ratio; the % refers to the signal ratio; also: potency is read from the fitted curve at half-maximal effect; as to activation: % of control where 0% means no effect)
Procedure, shortened: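 Beta-lactamase reporter expression driven by the antioxidant response element in HepG2 cells was detected by fluorescence with LiveBLAzer B/G FRET substrate (2 h, room temperature) following 16 h compound treatment at 37 C.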

[12] = Confirmation and Secondary Assay for Modulators of Hemoglobin Beta Chain Splicing at IVS2 654 locus (AID 910; active = well fitted curve in the direction sought with a large enough effect; an effect the other way counts as inactive or inconclusive;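 also: per-well total GFP intensity by laser scanning cytometry after 2-day treatment; % of control where 0% means no effect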)
Procedure, shortened: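 HeLa cells stably carrying EGFP interrupted by mutant beta-globin IVS2-654 intron (CMV-driven) were treated with compound for 2 days at 37C; corrected splicing was scored as total peak GFP intensity per well (488 nm excitation, 500-520 nm emission).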

[13] = target: Ubiquitin carboxyl-terminal hydrolase 1 (Homo sapiens) (UniProt O94782); assay: Inhibitors of USP1/UAF1: Pilot qHTS (AID 504865; active = well fitted curve in the direction sought with a large enough effect; an effect the other way counts as inactive or inconclusive; also: potency is read from the fitted curve at half-maximal effect; nearly all actives have a fitted effect of over 35% in size)
Procedure, shortened: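 USP1/UAF1 complex (1nM) preincubated with compound 15 min at room temperature, then Ub-Rho substrate (150nM final) added. Fluorescence read kinetically at 480/540 nm, 6 reads every 60 seconds. Buffer: 50mM HEPES pH 7.8, 0.5mM EDTA, 0.1 mg/ml BSA, 1mM TCEP, 0.01% Tween-20.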

[14] = target: Thyroid hormone receptor beta (Homo sapiens) (UniProt P10828); assay: qHTS assay for small molecule antagonists of thyroid hormone receptor beta signaling (AID 588547; active = well fitted inhibition curve with a large enough effect in the signal ratio, with a control signal flat, not every such curve was filed as active; the % refers to the signal ratio;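 also: cells stimulated with 0.4 nM T3 agonist during compound exposure; series mostly up to about 77 µM; % is scaled to controls: 0 for no effect and ±100 for the full control effect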); conditions: TR-UAS-bla HEK293, beta-lactamase ratio, antagonist mode, 18 h
Procedure, shortened: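 TR-UAS-bla GripTite HEK293 cells in 2% charcoal/dextran FBS medium were preincubated 4 h at 37 C, given compound (0.59 nM to 92 uM) plus 0.4 nM T3 (final) for 18 h, then CCF4 for 2 h at RT; Hill fit gave IC50.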

[15] = qHTS assay for small molecule activators of the human pregnane X receptor (PXR) signaling pathway (AID 720659; call rule not given here; also: 0% is about no effect)
[16] = target: Vitamin D3 receptor (Homo sapiens) (UniProt P11473); assay: qHTS assay for small molecule agonists of vitamin D receptor signaling (AID 588543);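 also: 0% = DMSO basal and 100% = reference agonist control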
Procedure, shortened: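 GeneBLAzer VDR-UAS-bla HEK293T cells in 2% charcoal-stripped FBS medium were dosed with compound titrations for 16 h at 37 °C; CCF4 β-lactamase readout (405 nm ex, 460/530 nm em). EC50 and efficacy from Hill fits, normalized to 50 nM calcitriol (100%) and DMSO (0%).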

[17] = qHTS assay for small molecule activators of the nuclear factor-kappa B (NF-kB) signaling pathway (AID 651749; active = well fitted activation curve with a large enough effect in the signal ratio; the % refers to the signal ratio; also: series mostly up to about 77 µM; % of control where 0% means no effect); conditions: NF-kB-bla ME-180 cells, beta-lactamase FRET ratio, 16 h; activation: stronger effect = higher value
Procedure, shortened: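 Beta-lactamase reporter expression, controlled by NF-kB response elements in ME-180 cells, was quantified fluorometrically via FRET disruption; cells at 2,000/well had been incubated with 23 nL test compound for 16 hr.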

Chain of 3',5'-cyclic-AMP phosphodiesterase 4B (Homo sapiens) (Q07343 whole entry, looked up): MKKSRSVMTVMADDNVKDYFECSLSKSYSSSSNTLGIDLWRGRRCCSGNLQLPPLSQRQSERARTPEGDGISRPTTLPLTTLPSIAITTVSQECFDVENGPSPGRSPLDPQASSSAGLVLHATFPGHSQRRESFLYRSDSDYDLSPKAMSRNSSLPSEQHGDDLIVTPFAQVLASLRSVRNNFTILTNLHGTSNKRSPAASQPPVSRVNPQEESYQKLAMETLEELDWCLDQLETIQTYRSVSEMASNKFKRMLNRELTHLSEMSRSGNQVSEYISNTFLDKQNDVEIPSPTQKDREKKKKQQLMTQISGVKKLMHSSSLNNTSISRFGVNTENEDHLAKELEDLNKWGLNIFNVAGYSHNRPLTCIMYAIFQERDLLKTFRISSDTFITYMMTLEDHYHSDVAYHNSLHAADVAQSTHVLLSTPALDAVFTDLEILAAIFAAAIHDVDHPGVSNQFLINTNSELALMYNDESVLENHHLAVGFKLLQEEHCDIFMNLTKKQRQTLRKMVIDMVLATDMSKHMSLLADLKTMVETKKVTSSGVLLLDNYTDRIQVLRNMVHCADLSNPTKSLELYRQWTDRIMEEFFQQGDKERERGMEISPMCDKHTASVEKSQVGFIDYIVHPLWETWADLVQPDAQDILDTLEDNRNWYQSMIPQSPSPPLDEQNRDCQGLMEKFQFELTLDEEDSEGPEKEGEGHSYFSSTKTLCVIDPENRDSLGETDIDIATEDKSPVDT
Chain of Androgen receptor (Homo sapiens) (P10275 whole entry, looked up): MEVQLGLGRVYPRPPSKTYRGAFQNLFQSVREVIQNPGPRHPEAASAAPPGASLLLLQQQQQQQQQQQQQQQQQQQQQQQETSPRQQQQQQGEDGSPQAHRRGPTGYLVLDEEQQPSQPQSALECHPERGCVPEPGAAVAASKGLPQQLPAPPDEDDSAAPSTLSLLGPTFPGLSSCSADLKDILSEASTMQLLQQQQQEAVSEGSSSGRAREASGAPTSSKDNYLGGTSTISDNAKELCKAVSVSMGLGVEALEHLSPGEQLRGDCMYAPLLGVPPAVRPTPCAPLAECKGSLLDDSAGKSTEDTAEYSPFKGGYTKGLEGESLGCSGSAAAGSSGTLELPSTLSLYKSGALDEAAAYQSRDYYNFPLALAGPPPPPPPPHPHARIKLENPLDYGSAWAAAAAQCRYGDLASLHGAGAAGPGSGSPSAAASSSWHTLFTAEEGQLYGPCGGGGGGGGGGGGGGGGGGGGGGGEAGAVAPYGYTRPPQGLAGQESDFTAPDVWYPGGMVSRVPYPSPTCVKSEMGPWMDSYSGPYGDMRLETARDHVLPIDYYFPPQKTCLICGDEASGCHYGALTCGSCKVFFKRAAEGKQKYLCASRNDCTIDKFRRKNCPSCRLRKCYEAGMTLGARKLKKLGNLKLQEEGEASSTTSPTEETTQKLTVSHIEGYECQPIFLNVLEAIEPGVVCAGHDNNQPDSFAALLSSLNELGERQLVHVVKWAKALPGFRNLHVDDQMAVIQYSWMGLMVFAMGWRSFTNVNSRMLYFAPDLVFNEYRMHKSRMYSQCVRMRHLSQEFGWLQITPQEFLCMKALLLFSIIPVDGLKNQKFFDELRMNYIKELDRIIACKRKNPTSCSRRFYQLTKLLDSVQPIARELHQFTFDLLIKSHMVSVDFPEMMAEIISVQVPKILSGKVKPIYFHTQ
Chain of Bile acid receptor (Homo sapiens) (Q96RI1 whole entry, looked up): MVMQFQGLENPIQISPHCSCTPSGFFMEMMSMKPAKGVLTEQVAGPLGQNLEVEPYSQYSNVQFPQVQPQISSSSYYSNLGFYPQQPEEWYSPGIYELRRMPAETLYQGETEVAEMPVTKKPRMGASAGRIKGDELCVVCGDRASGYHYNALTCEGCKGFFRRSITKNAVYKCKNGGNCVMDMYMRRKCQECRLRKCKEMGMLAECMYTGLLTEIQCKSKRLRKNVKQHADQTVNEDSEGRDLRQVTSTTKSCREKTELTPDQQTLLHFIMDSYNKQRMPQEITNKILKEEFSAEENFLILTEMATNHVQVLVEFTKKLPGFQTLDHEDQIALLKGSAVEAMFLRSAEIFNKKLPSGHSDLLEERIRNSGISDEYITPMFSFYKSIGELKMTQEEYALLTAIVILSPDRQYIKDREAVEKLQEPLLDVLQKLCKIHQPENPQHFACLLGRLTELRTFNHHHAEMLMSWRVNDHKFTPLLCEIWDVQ
Chain of Thyroid hormone receptor beta (Homo sapiens) (P10828 whole entry, looked up): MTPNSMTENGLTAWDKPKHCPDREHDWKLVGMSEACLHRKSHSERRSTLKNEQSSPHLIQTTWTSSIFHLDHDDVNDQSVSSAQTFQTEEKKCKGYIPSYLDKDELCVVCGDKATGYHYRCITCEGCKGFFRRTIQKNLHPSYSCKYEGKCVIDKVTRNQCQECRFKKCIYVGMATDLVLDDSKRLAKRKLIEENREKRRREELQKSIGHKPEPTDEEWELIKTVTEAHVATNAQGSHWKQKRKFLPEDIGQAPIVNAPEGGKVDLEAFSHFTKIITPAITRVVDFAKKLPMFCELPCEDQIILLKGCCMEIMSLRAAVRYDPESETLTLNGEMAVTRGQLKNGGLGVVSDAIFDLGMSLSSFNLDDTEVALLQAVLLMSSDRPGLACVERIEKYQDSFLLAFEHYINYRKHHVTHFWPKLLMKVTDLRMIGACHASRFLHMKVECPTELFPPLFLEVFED
Chain of Glucocorticoid receptor (Homo sapiens) (P04150 whole entry, looked up): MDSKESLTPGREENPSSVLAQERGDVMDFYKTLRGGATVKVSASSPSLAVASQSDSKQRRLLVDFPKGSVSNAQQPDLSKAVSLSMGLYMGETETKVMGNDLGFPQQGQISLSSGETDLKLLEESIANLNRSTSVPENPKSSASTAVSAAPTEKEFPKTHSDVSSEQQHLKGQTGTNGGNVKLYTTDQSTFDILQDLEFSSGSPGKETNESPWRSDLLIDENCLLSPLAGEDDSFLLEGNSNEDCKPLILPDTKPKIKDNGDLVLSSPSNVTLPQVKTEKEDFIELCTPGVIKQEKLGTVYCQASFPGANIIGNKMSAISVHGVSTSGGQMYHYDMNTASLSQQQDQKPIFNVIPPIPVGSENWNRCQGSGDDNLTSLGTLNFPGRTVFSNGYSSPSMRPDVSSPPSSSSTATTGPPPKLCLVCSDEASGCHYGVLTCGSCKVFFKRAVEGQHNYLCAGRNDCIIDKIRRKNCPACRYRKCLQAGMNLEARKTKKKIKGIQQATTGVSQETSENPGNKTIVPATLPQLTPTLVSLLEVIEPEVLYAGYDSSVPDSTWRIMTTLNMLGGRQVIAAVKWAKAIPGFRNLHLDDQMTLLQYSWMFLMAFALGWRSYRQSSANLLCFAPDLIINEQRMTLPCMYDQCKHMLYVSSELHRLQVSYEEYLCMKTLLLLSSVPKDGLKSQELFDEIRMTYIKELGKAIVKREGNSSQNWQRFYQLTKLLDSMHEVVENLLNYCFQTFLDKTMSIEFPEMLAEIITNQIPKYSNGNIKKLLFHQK
Chain of Vitamin D3 receptor (Homo sapiens) (P11473 whole entry, looked up): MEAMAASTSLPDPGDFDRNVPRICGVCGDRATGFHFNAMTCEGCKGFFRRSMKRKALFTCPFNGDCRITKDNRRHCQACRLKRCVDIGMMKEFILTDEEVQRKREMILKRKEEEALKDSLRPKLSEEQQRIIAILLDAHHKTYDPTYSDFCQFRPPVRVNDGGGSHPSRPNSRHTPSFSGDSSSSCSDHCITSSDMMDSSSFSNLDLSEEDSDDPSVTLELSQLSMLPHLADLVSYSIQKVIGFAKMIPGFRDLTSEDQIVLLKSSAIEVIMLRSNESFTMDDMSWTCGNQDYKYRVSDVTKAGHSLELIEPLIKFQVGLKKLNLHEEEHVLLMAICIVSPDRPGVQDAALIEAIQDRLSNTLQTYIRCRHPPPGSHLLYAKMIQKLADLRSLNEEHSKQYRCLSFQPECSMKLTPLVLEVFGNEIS
Chain of Peroxisome proliferator-activated receptor delta (Homo sapiens) (Q03181 whole entry, looked up): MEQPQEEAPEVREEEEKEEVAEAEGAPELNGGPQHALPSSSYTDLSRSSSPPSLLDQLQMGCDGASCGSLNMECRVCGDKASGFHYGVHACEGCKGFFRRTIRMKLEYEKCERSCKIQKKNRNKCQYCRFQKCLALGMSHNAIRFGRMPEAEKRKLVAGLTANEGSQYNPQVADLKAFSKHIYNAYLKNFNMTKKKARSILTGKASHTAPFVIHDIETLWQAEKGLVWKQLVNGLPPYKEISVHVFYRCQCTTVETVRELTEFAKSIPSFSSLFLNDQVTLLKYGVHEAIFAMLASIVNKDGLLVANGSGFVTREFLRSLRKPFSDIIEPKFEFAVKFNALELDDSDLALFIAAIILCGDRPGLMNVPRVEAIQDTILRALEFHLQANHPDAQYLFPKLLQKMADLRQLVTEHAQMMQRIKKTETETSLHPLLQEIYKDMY
Chain of Ubiquitin carboxyl-terminal hydrolase 1 (Homo sapiens) (O94782 whole entry, looked up): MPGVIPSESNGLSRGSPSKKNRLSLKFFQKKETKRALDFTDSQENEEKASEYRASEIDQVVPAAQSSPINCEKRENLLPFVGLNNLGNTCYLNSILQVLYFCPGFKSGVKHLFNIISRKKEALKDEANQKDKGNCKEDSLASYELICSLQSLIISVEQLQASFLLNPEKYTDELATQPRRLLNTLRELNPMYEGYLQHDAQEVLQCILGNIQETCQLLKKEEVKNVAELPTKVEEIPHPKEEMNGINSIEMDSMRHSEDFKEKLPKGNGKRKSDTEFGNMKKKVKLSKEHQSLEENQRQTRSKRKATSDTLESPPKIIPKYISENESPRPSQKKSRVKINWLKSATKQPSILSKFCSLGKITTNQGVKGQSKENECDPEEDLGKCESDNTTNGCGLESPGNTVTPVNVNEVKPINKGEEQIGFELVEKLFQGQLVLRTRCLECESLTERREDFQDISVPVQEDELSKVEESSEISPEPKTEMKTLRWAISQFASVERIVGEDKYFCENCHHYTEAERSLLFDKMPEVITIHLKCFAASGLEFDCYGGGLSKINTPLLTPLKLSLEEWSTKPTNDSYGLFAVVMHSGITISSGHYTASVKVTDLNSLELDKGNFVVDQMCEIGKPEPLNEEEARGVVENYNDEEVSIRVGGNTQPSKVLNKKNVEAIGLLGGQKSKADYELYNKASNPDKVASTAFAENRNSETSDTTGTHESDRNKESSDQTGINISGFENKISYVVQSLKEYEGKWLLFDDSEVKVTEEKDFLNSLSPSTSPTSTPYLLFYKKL

COC(=O)[C@]1(C)C[C@H]1[C@H](NP(=O)(c1ccccc1)c1ccccc1)c1ccccc1
inactive: outcome [1] | Potency [2]

COC(=O)[C@@]1(Cc2ccccc2)[C@H]2c3cc(C(=O)N(C)C)[nH]c3C[C@H]2CN1C(=O)c1ccccc1
inactive: outcome [1] | outcome [3]

CC(C)(C)N(NC(=O)c1ccc(Cl)cc1)C(=O)c1ccccc1
-27.8%: max response [9]
inactive: activation [4] 4.02% | Potency [5] | Potency [6] | activation [7] 5.56% | activation [8] -0.985% | Potency [10] | Potency [11]

O=C1C[C@@H]2OCC=C3CN4CC[C@]56c7ccccc7N1[C@H]5[C@@H]2[C@H]3C[C@@H]46
inactive: outcome [1] | outcome [3]

COC(=O)[C@]1(C)CC[C@@]2(C)CC[C@@]3(C)C4=CC=C5C(=CC(=O)C(O)=C5C)[C@@]4(C)CC[C@@]3(C)C2C1 (some centres not stated)
active: Potency [13] 44.7 µM
inactive: Potency [12]

COC(=O)[C@@H]1C[C@H]1[C@@H](NP(=O)(c1ccccc1)c1ccccc1)c1ccccc1
inactive: outcome [1] | outcome [3]

c1cc2c3c(cccc3c1)CC2
-25.4%: max response [9]
inactive: activation [4] 5.35% | Potency [5] | Potency [10] | activity change % (negative = inhibition) [14] 3.51% | Potency [11] | outcome [15]

C=CC(=O)OCCCCCC(C)C
inactive: activation [4] 3.1% | Potency [6] | activation [7] 1.09% | Potency [10] | outcome [16] | Potency [11] | activation [17] 1.07%
38.5%: max response [9]

CCNc1nc(NC(C)(C)C)nc(SC)n1
inactive: Potency [6] | activation [7] 4.27% | activation [8] 4.35% | Potency [10] | outcome [16] | activation [17] -1.56%
44.7%: max response [9]

COP(=S)(OC)Oc1nc(Cl)c(Cl)cc1Cl
active: Potency [11] 27.3 µM
inactive: Potency [6] | activation [8] 1.34% | outcome [15]

CCC[CH2][Sn]([CH2]CCC)([O]C(C)=O)[O]C(C)=O
active: Potency [6] 12.6 µM | Potency [11] 30.6 µM
inactive: activation [7] -0.854% | activation [8] -12.8% | outcome [16] | activity change % (negative = inhibition) [14] -21.2% | activation [17] 0.746% | outcome [15]

CCOc1ccc(C(C)(C)COCc2cccc(Oc3ccccc3)c2)cc1
-0.606%: max response [9]
inactive: Potency [6] | activation [7] 4.53% | activation [8] -0.996% | Potency [10] | outcome [16] | activity change % (negative = inhibition) [14] 2.33% | activation [17] 2.46%

CCOP(=O)(O)C(N)=O
inactive: Potency [6] | activation [7] 3.28% | activation [8] 4.17% | Potency [10] | outcome [16] | activity change % (negative = inhibition) [14] -0.728% | Potency [11] | outcome [15]
57.5%: max response [9]

CCOP(=S)(OCC)Oc1cnc2ccccc2n1
6.57%: max response [9]
inactive: Potency [6] | activation [7] 1.65% | activation [8] -1.45% | Potency [10] | Potency [11] | activation [17] -0.487%

CCCCC(CC)C(=O)Cl (configuration not stated)
inactive: Potency [6] | activation [7] -2.28% | Potency [10] | activity change % (negative = inhibition) [14] 0.279% | Potency [11] | activation [17] -0.95% | outcome [15]
9%: max response [9]

Cc1cnc(C2=NC(C)(C(C)C)C(=O)N2)c(C(=O)O)c1 (configuration not stated)
inactive: activation [4] -8.96% and 2.01% | Potency [5] | activation [8] 0.844% and 5.59% | Potency [10] | outcome [16] | activity change % (negative = inhibition) [14] -3.72% and -20.5% | Potency [11]
-1.47%: max response [9]

CCOP(=S)(OCC)SCC(=O)NC(C)C
inactive: Potency [5] | Potency [6] | activation [7] 0.181% | activation [8] 3% | Potency [11] | activation [17] 0.608%

O=[N+]([O-])c1ccc(Oc2ccc(C(F)(F)F)cc2[N+](=O)[O-])cc1
active: Potency [11] 48.6 µM
inactive: Potency [6] | activity change % (negative = inhibition) [14] 5.9% | outcome [15]

CC1CCCCC1NC(=O)Nc1ccccc1 (configuration not stated)
3.43%: max response [9]
active: Potency [11] 34.4 µM
inactive: Potency [6] | activation [7] 2% | activation [8] -3.51% | Potency [10] | activation [17] -4.02%

Cc1cc(Cl)ccc1OCC(=O)O
inactive: activation [4] -0.462% and -10.2% | Potency [5] | activation [8] -2.21% and 11.1% | outcome [16] | activity change % (negative = inhibition) [14] 22.2% and -4.04% | outcome [15]

O=c1[nH]c2ccccc2c(=O)o1
inactive: Potency [6] | activation [7] 0.0754% | activation [8] -0.7% | Potency [10] | outcome [16] | activity change % (negative = inhibition) [14] -10.7% | Potency [11] | outcome [15]
29.4%: max response [9]

O=P(O)(O)CCCl
-15.9%: max response [9]
inactive: Potency [6] | activation [7] 4.97% and -5.97% | Potency [10] | outcome [16] | activity change % (negative = inhibition) [14] 22.1% and 18.2% | Potency [11] | activation [17] 1.25% and -0.207% | outcome [15]

COP(=S)(OC)Oc1ccc([N+](=O)[O-])c(C)c1
inactive: Potency [6] | activation [7] 2.17% | outcome [16] | activity change % (negative = inhibition) [14] 7.88%
